Results as given in PubChem BioAssay AID1159580 (chemical genetic matrix, 2015).
Out of some 5,500 compounds screened, about 2,000 (36%) were called active. Not shown: some 18% with an inconclusive outcome. No stated cut-off is given here; in the data, active means normalized growth mostly below about 0.91 (no sharp cut-off); inconclusive means no clear call, values can overlap the other calls; inactive means mostly above about 0.92. The list shows a part of the results.

Assay: chemical genetic growth profiling, strain panel (AID 1159580);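 further: tested at 20 µM; growth read once vehicle control cultures reached saturation at 30 °C; 1 = growth at the plate median or of vehicle wells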
Details: S. cerevisiae deletion strains, growth OD

Measured: normalized growth

COc1cccc2c1CCC1CC(=O)CCC21C (stereo unspecified)
inactive: locus YAL021C, strain ccr4, stronger effect = lower value 0.99 | locus YAL026C, strain drs2, stronger effect = lower value 0.994 | locus YAL030W, strain snc1, stronger effect = lower value 0.991 | locus YBL061C, strain skt5, stronger effect = lower value 1 | locus YBR009C, strain hhf1, stronger effect = lower value 0.996 | locus YBR021W, strain FUR4, stronger effect = lower value 0.92 | locus YBR023C, strain chs3, stronger effect = lower value 0.993 | locus YBR171W, strain sec66, stronger effect = lower value 0.985 | locus YBR229C, strain ROT2, stronger effect = lower value 0.992 | locus YBR231C, strain swc5, stronger effect = lower value 0.996 | locus YBR279W, strain paf1, stronger effect = lower value 0.988 | locus YCL011C, strain gbp2, stronger effect = lower value 1 | locus YCL016C, strain dcc1, stronger effect = lower value 0.995 | locus YCL029C, strain bik1, stronger effect = lower value 0.955 | locus YCL061C, strain MRC1, stronger effect = lower value 0.996 | locus YCL069W, strain vba3, stronger effect = lower value 0.994 | locus YCR088W, strain abp1, stronger effect = lower value 0.993 | locus YDL005C, strain med2, stronger effect = lower value 1 | locus YDL035C, strain GPR1, stronger effect = lower value 0.982 | locus YDL040C, strain nat1, stronger effect = lower value 0.992 | locus YDL074C, strain BRE1, stronger effect = lower value 0.931 | locus YDL101C, strain DUN1, stronger effect = lower value 0.986 | locus YDL134C, strain PPH21, stronger effect = lower value 0.956 | locus YDL185W, strain tfp1, stronger effect = lower value 0.953 | locus YDL192W, strain arf1, stronger effect = lower value 0.936 | locus YDR001C, strain nth1, stronger effect = lower value 0.984 | locus YDR069C, strain doa4, stronger effect = lower value 1.01 | locus YDR101C, strain arx1, stronger effect = lower value 0.983 | locus YDR137W, strain rgp1, stronger effect = lower value 0.998 | locus YDR159W, strain sac3, stronger effect = lower value 1.02 | locus YDR162C, strain NBP2, stronger effect = lower value 0.919 | locus YDR195W, strain ref2 1.07 | locus YDR297W, strain sur2, stronger effect = lower value 1 | locus YDR318W, strain mcm21, stronger effect = lower value 0.937 | locus YDR334W, strain swr1, stronger effect = lower value 1 | locus YDR335W, strain msn5, stronger effect = lower value 1 | locus YDR388W, stronger effect = lower value 0.948 | locus YDR392W, strain spt3, stronger effect = lower value 0.873 | locus YEL003W, strain gim4, stronger effect = lower value 0.981 | locus YEL037C, strain rad23, stronger effect = lower value 0.992 | locus YEL061C, strain CIN8 (second series), stronger effect = lower value 0.995 | locus YEL061C, strain CIN8, stronger effect = lower value 0.987 | locus YER015W, strain faa2, stronger effect = lower value 1 | locus YER016W, strain bim1, stronger effect = lower value 0.994 | locus YER110C, stronger effect = lower value 0.934 | locus YER111C, strain swi4, stronger effect = lower value 0.994 | locus YER155C, strain BEM2 (second series), stronger effect = lower value 0.944 | locus YER155C, strain BEM2, stronger effect = lower value 0.982 | locus YER167W, strain BCK2, stronger effect = lower value 0.993 | locus YFR010W, strain ubp6, stronger effect = lower value 1 | locus YGL078C, strain dbp3, stronger effect = lower value 0.983 | locus YGL167C, strain pmr1, stronger effect = lower value 1 | locus YGL173C, strain kem1, stronger effect = lower value 0.987 | locus YGL227W, strain vid30, stronger effect = lower value 0.998 | locus YGL240W, strain doc1, stronger effect = lower value 0.982 | locus YGL248W, strain PDE1, stronger effect = lower value 0.975 | locus YGL253W, strain hxk2, stronger effect = lower value 1 | locus YGR229C, strain SMI1, stronger effect = lower value 0.991 | locus YGR252W, strain gcn5, stronger effect = lower value 0.777 | locus YHR013C, strain ard1, stronger effect = lower value 0.976 | locus YHR027C, strain rpn1, stronger effect = lower value 1.02 | locus YHR030C, strain SLT2, stronger effect = lower value 0.991 | locus YHR079C, strain IRE1 (second series), stronger effect = lower value 0.955 | locus YHR094C, strain hxt1, stronger effect = lower value 0.948 | locus YHR129C, strain ARP1, stronger effect = lower value 0.977 | locus YHR142W, strain chs7, stronger effect = lower value 0.981 | locus YHR200W, strain rpn10, stronger effect = lower value 0.941 | locus YIL066C, strain RNR3, stronger effect = lower value 0.968 | locus YIL073C, strain SPO22, stronger effect = lower value 0.887 | locus YIL125W, strain kgd1, stronger effect = lower value 0.977 | locus YIR030C, strain dcg1, stronger effect = lower value 0.962 | locus YJL092W, strain hpr5, stronger effect = lower value 0.994 | locus YJL095W, strain BCK1 (second series), stronger effect = lower value 0.99 | locus YJL095W, strain BCK1, stronger effect = lower value 0.91 | locus YJL115W, strain asf1, stronger effect = lower value 1 | locus YJL129C, strain trk1, stronger effect = lower value 0.939 | locus YJL134W, strain LCB3, stronger effect = lower value 0.981 | locus YJL154C, strain vps35, stronger effect = lower value 0.995 | locus YJL164C, strain tpk1, stronger effect = lower value 0.989 | locus YJL166W, strain qcr8, stronger effect = lower value 0.991 | locus YJL168C, strain set2, stronger effect = lower value 0.963 | locus YJL187C, strain SWE1 (second series), stronger effect = lower value 0.963 | locus YJL187C, strain SWE1, stronger effect = lower value 1.01 | locus YKL009W, strain mrt4, stronger effect = lower value 0.97 | locus YKL068W, stronger effect = lower value 0.969 | locus YKL085W, strain MDH1 (second series), stronger effect = lower value 0.966 | locus YKL085W, strain MDH1, stronger effect = lower value 0.966 | locus YKL160W, strain elf1, stronger effect = lower value 0.98 | locus YKL190W, strain CNB1, stronger effect = lower value 0.993 | locus YKR001C, strain vps1, stronger effect = lower value 0.914 | locus YKR026C, strain gcn3, stronger effect = lower value 0.992 | locus YKR091W, strain srl3, stronger effect = lower value 0.988 | locus YLL001W, strain dnm1, stronger effect = lower value 0.994 | locus YLL026W, stronger effect = lower value 0.999 | locus YLL041C, strain sdh2, stronger effect = lower value 0.99 | locus YLR027C, strain aat2, stronger effect = lower value 0.985 | locus YLR039C, strain RIC1, stronger effect = lower value 0.974 | locus YLR058C, strain SHM2, stronger effect = lower value 0.982 | locus YLR102C, strain apc9, stronger effect = lower value 0.961 | locus YLR221C, strain rsa3, stronger effect = lower value 1.01 | locus YLR258W, strain gsy2, stronger effect = lower value 0.983 | locus YLR262C, strain YPT6 (second series), stronger effect = lower value 1 | locus YLR268W, strain sec22, stronger effect = lower value 0.963 | locus YLR320W, strain mms22, stronger effect = lower value 0.977 | locus YLR330W, strain CHS5, stronger effect = lower value 0.98 | locus YLR342W, strain FKS1, stronger effect = lower value 0.994 | locus YLR357W, strain rsc2, stronger effect = lower value 1.01 | locus YLR370C, strain arc18, stronger effect = lower value 0.987 | locus YLR371W, strain rom2, stronger effect = lower value 0.965 | locus YLR384C, strain iki3, stronger effect = lower value 0.999 | locus YML016C, strain PPZ1, stronger effect = lower value 0.978 | locus YML032C, strain rad52, stronger effect = lower value 0.946 | locus YML120C, strain ndi1, stronger effect = lower value 0.987 | locus YML124C, strain tub3, stronger effect = lower value 0.969 | locus YMR058W, strain fet3, stronger effect = lower value 0.995 | locus YMR078C, strain ctf18, stronger effect = lower value 0.95 | locus YMR125W, strain sto1, stronger effect = lower value 0.995 | locus YMR129W, stronger effect = lower value 0.991 | locus YMR205C, strain PFK2, stronger effect = lower value 0.982 | locus YMR223W, strain ubp8, stronger effect = lower value 0.947 | locus YMR231W, strain pep5, stronger effect = lower value 0.99 | locus YMR263W, strain SAP30, stronger effect = lower value 0.965 | locus YMR307W, strain GAS1, stronger effect = lower value 0.849 | locus YNL067W, strain RPL9B, stronger effect = lower value 0.968 | locus YNL071W, strain lat1, stronger effect = lower value 0.985 | locus YNL209W, strain ssb2, stronger effect = lower value 0.992 | locus YNL233W, strain BNI4, stronger effect = lower value 0.937 | locus YNL248C, strain rpa49, stronger effect = lower value 0.998 | locus YNL250W, strain rad50, stronger effect = lower value 0.952 | locus YNL271C, strain bni1, stronger effect = lower value 0.962 | locus YNL298W, strain CLA4, stronger effect = lower value 0.959 | locus YNL307C, strain MCK1, stronger effect = lower value 0.917 | locus YNL322C, strain KRE1 (second series), stronger effect = lower value 0.996 | locus YNL322C, strain KRE1, stronger effect = lower value 0.982 | locus YNR049C, strain mso1, stronger effect = lower value 1.01 | locus YNR052C, strain pop2, stronger effect = lower value 0.969 | locus YOL006C, strain TOP1, stronger effect = lower value 0.788 | locus YOL012C, strain htz1 0.835 | locus YOL147C, strain pex11, stronger effect = lower value 0.949 | locus YOR001W, strain rrp6, stronger effect = lower value 1.01 | locus YOR061W, strain CKA2, stronger effect = lower value 0.991 | locus YOR069W, strain VPS5, stronger effect = lower value 0.977 | locus YOR070C, strain gyp1, stronger effect = lower value 0.985 | locus YOR080W, strain dia2, stronger effect = lower value 1.01 | locus YOR083W, strain WHI5, stronger effect = lower value 0.987 | locus YOR106W, strain vam3, stronger effect = lower value 1 | locus YOR136W, strain idh2, stronger effect = lower value 0.966 | locus YOR144C, strain elg1, stronger effect = lower value 0.958 | locus YOR265W, strain rbl2, stronger effect = lower value 1.01 | locus YOR270C, strain vph1, stronger effect = lower value 0.907 | locus YOR290C, strain snf2, stronger effect = lower value 0.985 | locus YOR316C, strain cot1, stronger effect = lower value 0.947 | locus YPL051W, strain arl3, stronger effect = lower value 0.981 | locus YPL078C, strain atp4, stronger effect = lower value 0.979 | locus YPL106C, strain sse1, stronger effect = lower value 1 | locus YPL240C, strain hsp82, stronger effect = lower value 0.993 | locus YPR119W, strain clb2, stronger effect = lower value 0.958 | locus YPR141C, strain kar3, stronger effect = lower value 0.965 | locus YPR167C, strain met16, stronger effect = lower value 0.952 | strain wtn01, stronger effect = lower value 0.936
active: locus YDR502C, strain sam2, stronger effect = lower value 0.912 | locus YGL086W, strain mad1, stronger effect = lower value 0.922 | locus YGR135W, strain pre9, stronger effect = lower value 0.886 | locus YLR418C, strain cdc73, stronger effect = lower value 0.812 | locus YOR184W, strain ser1, stronger effect = lower value 0.848 | locus YPR163C, strain tif3, stronger effect = lower value 0.902
